Source: PubChem (National Center for Advancing Translational Sciences (NCATS))
TDP1 block: blocks human tyrosyl-DNA phosphodiesterase 1; AID 485290; Potency, µM (top dose mostly 130 µM), usual class: inhibitors; recombinant TDP1, AlphaScreen DNA substrate cleavage; Q9NUW8; 350,000 tested, 0.28% active; note: nearly all actives have a fitted effect of over 40% in size
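Tdp1 1 nM final; 15 min RT w/ cpd; substrate 15 nM, 5 min; beads 10 ug/ml, 10 min; AlphaScreen read. Neg ctrl: no enzyme.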
CtBP-E1A inh: CtBP/E1A binding inhibition | 340,000 tested, 0.49% active | AID 651724 | AlphaScreen GST-E1A/His-CtBP binding, 1536-well; hits give low values | activity change, % (test concentration not listed); in the data active = activity change below about -65%; inconclusive = mostly about -30% to -63%
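Steps: dispense buffer (Tris pH 8.0, NaCl 300 mM, TCEP 1 mM, BSA, Tween 20); add 5X protein mix (GST-E1A, His-CtBP, 125 nM each); pin 23 nL compound; 2 h at 37 °C, dark; add 5X beads (50 ug/mL); 1 h; read.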
BAZ2B block: blocks human BAZ2B; 360,000 tested, 4.4% active; AlphaScreen BAZ2B-H3K14Ac peptide displacement; Potency, µM (highest dose often 114 µM), usual class: inhibitors; AID 504333; Q9UIF8; note: nearly all actives have a fitted effect of over 60% in size
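Multi-concentration screen (max 110 uM) measuring displacement of acetylated histone H3 peptide from BAZ2B by AlphaScreen, using 50 nM protein, 50 nM peptide and 10 ug/mL streptavidin donor plus Ni-chelate acceptor beads.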
Six1-Eya2 inh: Six1/Eya2 interaction inhibition; Q15475+O00167; AlphaScreen GST-Six1/His-Eya2 binding, biochemical; hits give low values; activity change, % (concentration not given with the values); 360,000 tested, 0.56% active; AID 651725; in the data active = activity change below about -65%; inconclusive = mostly about -30% to -63%
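AlphaScreen with GST-Six1 and His-Eya2 (5X mix: 250 nM and 500 nM), glutathione donor and nickel acceptor beads; buffer 50 mM Tris pH 8.0, 300 mM NaCl, 1 mM TCEP; 1 h at 37 C in the dark.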
JMJD2A Tudor: blocks the human JMJD2A Tudor domain; AID 504339; AlphaScreen JMJD2A-Tudor / H3K4me3 peptide binding; 390,000 tested, 4.4% active; O75164; Potency, µM (titrated, usually from 114 µM), usual class: inhibitors; note: nearly all actives have a fitted effect of over 50% in size
HP1b chromo inh: inhibitors of HP1-beta chromodomain binding to methylated histone tails. P83916. AlphaScreen HP1-beta / biotin-H3K9me3 peptide binding. Potency, µM (series often up to 114 µM), actives largely listed as inhibitors. 390,000 tested, 0.56% active. AID 540317; note: nearly all actives have a fitted effect of over 70% in size
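HP1-beta protein (50 nM final) preincubated 30 min at room temperature with biotinylated H3(1-18)K9me3 peptide (50 nM) in PBS pH 7.4, 0.01% Tween-20, then compound added for 30 min. AlphaScreen streptavidin donor/nickel chelate acceptor beads (10 ug/mL final), 30 min dark, luminescence read.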
Of the large screens only hits and unclear results are named; the others gave an inactive call. In the library only some 5.3% were active in any assay of this set; here they are far more common. Unless noted, calls come from the whole dose curve; as a rule, active = well fitted inhibition curve with a large enough effect; inconclusive = small, poorly fitted or top-dose-only effect; inactive = no such curve, though single readings can be large or run the other way.

Oc1cccc(-c2nc(-c3cccs3)c(-c3cccs3)[nH]2)c1	BAZ2B block 39.8µM, JMJD2A Tudor inconclusive (no result: CtBP-E1A inh, Six1-Eya2 inh)
Cc1cc(NC(=O)c2cccn2-c2nnc(N3CCCCC3)s2)ccc1Br	BAZ2B block 71µM, JMJD2A Tudor inconclusive (no result: CtBP-E1A inh, Six1-Eya2 inh)
CCC(C)(C)c1ccc(Oc2ccc(N)cc2)cc1	BAZ2B block inconclusive, JMJD2A Tudor 56µM, HP1b chromo inh inconclusive
CCOC(=O)c1noc2ncnc(Nc3ccc(F)cc3F)c12	none (no result: CtBP-E1A inh, Six1-Eya2 inh)
COC(=O)NC(c1cccc(F)c1)[C@]1(C(C)=O)CCCC1=O (stereo partly specified)	none (no result: CtBP-E1A inh, BAZ2B block, Six1-Eya2 inh, JMJD2A Tudor, HP1b chromo inh)
COc1cc(OC)c2c(-c3ccccc3)cc(=O)oc2c1C(CCN1CCOCC1)c1ccc(N(C)C)cc1 (stereo unspecified)	CtBP-E1A inh inconclusive, Six1-Eya2 inh inconclusive, JMJD2A Tudor 14µM, HP1b chromo inh 18µM (no result: BAZ2B block)
COc1ccc(CCC(C)NCc2ccccc2OC)cc1 (stereo unspecified)	none
O=C1/C(=C\c2cc([N+](=O)[O-])ccc2O)SC(=S)N1Cc1ccc(Cl)cc1	BAZ2B block 25.1µM, JMJD2A Tudor 35.5µM (no result: TDP1 block, CtBP-E1A inh)
Cc1cc(Cl)ccc1OCC(=O)Nc1c(Cl)ccc2nsnc12	none (no result: CtBP-E1A inh, Six1-Eya2 inh)
CCSc1oc(-c2cccs2)nc1S(=O)(=O)c1ccc(Br)cc1	none (no result: CtBP-E1A inh, Six1-Eya2 inh)
Cc1ccccc1NC(=S)N(CCCN1CCOCC1)Cc1ccccn1	JMJD2A Tudor 3.55µM
CCC(CO)Oc1cc(NCc2cccc(C)c2)c2ncn(C(C)C)c2c1 (stereo unspecified)	JMJD2A Tudor inconclusive (no result: BAZ2B block)
Oc1ccc(Br)cc1CNc1ccccn1	none
COc1ccc(OC2C=CC(C#Cc3ccc(F)cc3F)OC2CO)cc1 (stereo unspecified)	none (no result: CtBP-E1A inh, BAZ2B block, Six1-Eya2 inh, JMJD2A Tudor, HP1b chromo inh)
CC(C)CN1CCC(C(=O)NCC2CCCO2)CC1 (stereo unspecified)	BAZ2B block 56.2µM, JMJD2A Tudor 7.08µM, HP1b chromo inh inconclusive (no result: TDP1 block)
O=C(CN1C(=O)/C(=C/c2ccccc2)SC1=S)NNC(=O)c1ccccc1O	BAZ2B block 79.4µM
CC(=O)c1cc(-c2ccccc2)n(CCC(=O)NCc2cccs2)c1C	BAZ2B block 50.1µM
CC(=O)Nc1ccc(S(=O)(=O)NC2=C(N3CCN(Cc4ccccc4)CC3)C(=O)c3ccccc3C2=O)cc1	CtBP-E1A inh inconclusive, BAZ2B block 20µM, Six1-Eya2 inh inconclusive, JMJD2A Tudor 35.5µM, HP1b chromo inh 31.6µM
COC(=O)c1ccc(CC(=O)c2ccc(O)cc2O)o1	BAZ2B block 63.1µM
CCOc1ccc(N(C)c2ccc(/C=C3/SC(=S)NC3=O)cc2)cc1	BAZ2B block 50.1µM, JMJD2A Tudor 3.55µM, HP1b chromo inh inconclusive
C[C@@]1(O)C(O)[C@@H](CO)O[C@H]1n1cnc2c(NC3CCCC3)nc(Cl)nc21 (stereo partly specified)	none (no result: CtBP-E1A inh, BAZ2B block, Six1-Eya2 inh, JMJD2A Tudor, HP1b chromo inh)
OCCNCc1cccc2ccccc12	none
Cc1[nH]c(=S)c(C#N)c(C)c1Cc1ccccc1	JMJD2A Tudor inconclusive
Cc1cccc(-c2nc3c4ccccc4n(CC(=O)Nc4cccc(F)c4)c(=O)n3n2)c1	none (no result: CtBP-E1A inh, Six1-Eya2 inh)
O=C(NCCOCCn1c(=O)oc2ccccc21)Nc1cccc(Cl)c1	none (no result: CtBP-E1A inh, Six1-Eya2 inh)
COc1cc(C(=O)NC(C)c2ccc(-n3ccnc3)cc2)cc(OC)c1C (stereo unspecified)	BAZ2B block 50µM, JMJD2A Tudor 79µM
Cc1ccc(C(=O)COC(=O)c2cc(-c3ccccc3)nc3ccccc23)cc1C	none (no result: CtBP-E1A inh, Six1-Eya2 inh)
O=C(CSc1nnc(-c2ccccc2)c(-c2ccccc2)n1)NCCc1ccccc1	BAZ2B block inconclusive, JMJD2A Tudor inconclusive (no result: CtBP-E1A inh, Six1-Eya2 inh)
CCOc1cc(C(Nc2cc(C)ccn2)c2ccc3cccnc3c2O)ccc1OC (stereo unspecified)	BAZ2B block 10µM, JMJD2A Tudor 18µM, HP1b chromo inh 14µM (no result: CtBP-E1A inh, Six1-Eya2 inh)
CCOC(=O)c1[nH]c(=S)n(Cc2ccccc2)c1C(=O)OCC	JMJD2A Tudor 3.16µM, HP1b chromo inh inconclusive (no result: TDP1 block, BAZ2B block)
CC(=O)OCC1OC(Sc2cccc3cccnc23)C(OC(C)=O)C(OC(C)=O)C1OC(C)=O (stereo unspecified)	CtBP-E1A inh -85.3, Six1-Eya2 inh -85.2
CCOC(=O)C1=C(C)OC(=CC=Cc2ccccc2)C1=O	none (no result: TDP1 block, BAZ2B block, JMJD2A Tudor, HP1b chromo inh)
Oc1c(C(Nc2cccc(C(F)(F)F)c2)c2ccncc2)ccc2cccnc12 (stereo unspecified)	CtBP-E1A inh -94, BAZ2B block 20µM, Six1-Eya2 inh -92, JMJD2A Tudor 32µM
O=C(NCC1CCCO1)C1CCN(CC2CCCCC2)CC1 (stereo unspecified)	BAZ2B block inconclusive, JMJD2A Tudor 35.5µM
